Experimental findings from PubChem BioAssay (NCI) are described below.

The panel holds about 79,000 compounds, 15% with a hit somewhere; the sample as a whole holds those more often. Calls of active or inactive are those of the source. Cut-off read from the data, not from the text of the source: active = growth inhibition above about 70%; inactive = the rest.

This assay in a line: NCI Yeast Anticancer Drug Screen. Data for the cln2 rad14 strain (AID 165).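 Note: 0% = growth equal to vehicle treated cultures.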 To be noted: S. cerevisiae cln2 rad14 strain, at 50.0 µM, hits give high values. Summed up: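 Readout is yeast growth inhibition versus vehicle-treated controls, using a strain with cln2 and rad14 alterations exposed to compound.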
Turning to `O=C(Nc1nc(C23CC4CC(CC(C4)C2)C3)cs1)c1cc2ccc(O)cc2oc1=O`, the growth inhibition is 21.9% (inactive). Regarding `Cc1ccccc1OCC(O)COC(=O)CCS(=O)(=O)O` (configuration not stated), the growth inhibition was 8.1% (inactive). With `CC(=Nc1ccc(Cl)cc1)c1ccncc1` the figure was -6.4% (inactive). With `O=C1CC2C=CC(O)C(C1)C2` (configuration not stated) the figure was 21.1% (inactive). Turning to `O=C(Nc1ccn(CCI)c(=O)n1)c1ccccc1`, the growth inhibition was 14.4% (inactive). Next, `C/C=C/C1OCC(C)(C)CO1`: -46.8% (inactive); `Cc1ccc2cccc(N)c2n1`: -33.5% (inactive). For `CC1(C)CC(=O)OC/C=C\CC(Cc2ccccc2)C(=O)C1` (configuration not stated), the growth inhibition was 6.8% (inactive). With `O=C(O)c1ccncc1C(=O)O` the figure was 0.25% (inactive); with `CCOC(=O)C1(C)Sc2ccccc2N=C1c1ccccc1` (configuration not stated), 7.35% (inactive); with `C[N+](C)(CCCN1C(=O)c2cccc3c(Br)ccc(c23)C1=O)Cc1ccc(Cl)c(Cl)c1`, 95.8% (active). With `COC(=O)[C@@H]1[C@H](O)CC[C@H]2[C@@]1(C)CC[C@@H](C)[C@]2(COC(C)=O)CC(=O)c1ccoc1` the figure was -27.1% (inactive); with `CC(=O)N(C(=O)CC(=O)N1N=C(C)C(N=Nc2cccc([N+](=O)[O-])c2)C1=O)c1ccc(Cl)cc1` (configuration not stated), -11.2% (inactive); with `COc1cccc2c1C(CO)N1C(C#N)C3CC(C(=O)O)C(C1C2)N3C` (configuration not stated), 3.4% (inactive). With `CCn1c(=O)c(C(=O)O)c(Cl)c2cc3c(cc21)OCO3` the figure was 18.9% (inactive). For the compound `O=c1[nH]c(N2CCN(c3ccccc3)CC2)nc2cc3ccccc3cc12`, the growth inhibition is -26.8% (inactive). With `CCN(CC)c1nc(Cl)nc(C(N)=O)c1N` the figure was -16.1% (inactive).
